Data on ten molecules can be found in PubChem BioAssay (NCATS).

Results filed as inconclusive are left out. The source made the active and inactive calls. The call rests on the fitted dose curve; in most records, active means well fitted curve in the direction sought with a large enough effect; inconclusive means small, poorly fitted or top-dose-only effect, or another doubt; inactive means no such curve, though single readings can be large; an effect the other way counts as inactive or inconclusive.

The nature of assay [1]: NS1 protein of Zika virus - qHTS assay to identify small molecule inhibitors in human HEK 293 cells (AID 1347053). Further: nearly all actives have a fitted effect of over 55% in size. In a few lines:
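Inhibition of NS1 expression was scored in HEK 293 cells given compound 1 h ahead of MR766 virus (MOI = 0.5). Following 24 h at 37 C, two anti-NS1 antibodies generated a TR-FRET signal, scaled between uninfected and infected controls.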

The nature of assay [2]: qHTS of pediatric cancer cell lines to identify multiple opportunities for drug repurposing: Primary screen for SJ-GBM2 cells (AID 1347091). In a few lines: (§1)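 Viability measured as metabolically active cells via CellTiter-Glo luminescence following 48 hours of compound exposure, 11-point dilutions in confirmatory testing. 500-1,000 cells/well plated 5 hours before dosing; controls were DMSO and 2.3 µM bortezomib.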
Background: In qHTS, concentration-response curves come from the screen itself.

Assay [3] can be described thus: qHTS of pediatric cancer cell lines to identify multiple opportunities for drug repurposing: Primary screen for A673 cells (AID 1347092). Further: nearly all actives have a fitted effect of over 45% in size. In a few lines: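 Titration-based qHTS on A673 cells: MIPE compounds spanned 11 points (0.78 nM to 46 µM final), NPC compounds 8 points (0.59 nM to 46 µM final). Viability after 48 h was measured by ATP luminescence.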
Assay [4] is described as follows: qHTS of pediatric cancer cell lines to identify multiple opportunities for drug repurposing: Primary screen for SK-N-MC cells (AID 1347093). In a few lines: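 Metabolically active cells were quantified by ATP-dependent luminescence (CellTiter-Glo, 15 min at room temperature) following 48 h treatment. Cells had been plated at 500-1,000 per well and settled for 5 h beforehand.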

The nature of assay [5]: qHTS of pediatric cancer cell lines to identify multiple opportunities for drug repurposing: Primary screen for TC32 cells (AID 1347089). Further: nearly all actives have a fitted effect of over 60% in size. In a few lines:
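A viability screen of TC32 cells was run over 48 h, with primary MIPE doses spanning 0.78 nM–46 µM and NPC doses 0.59 nM–46 µM. ATP luminescence (CellTiter-Glo) served as the read-out.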

A short description of assay [6]: qHTS of pediatric cancer cell lines to identify multiple opportunities for drug repurposing: Primary screen for DAOY cells (AID 1347090). Further: nearly all actives have a fitted effect of over 55% in size. The method in brief:
as §1
Potency means the concentration at half of the fitted maximal effect.

For `CCOc1cc2c(c(F)c1OCC)C(=N)N(CC(=O)c1cc(N3CCOCC3)c(OC)c(C(C)(C)C)c1)C2`, the Potency result in assay [1] was “inactive”. For the same molecule, the Potency in assay [2] is 23500 nM (active); in assay [3], 9.35 µM (active); in assay [4], 833 nM (active).
For `N#Cc1c(C2CCNCC2)cc(-c2c(O)cccc2OCC2CC2)nc1N`, the Potency result in assay [1] is “inactive”. The Potency in assay [3] is 18.7 µM (active); in assay [4], 1050 nM (active).
With `Cn1cc(C2=C(c3c4n(c5ccccc35)CCC(CN)C4)C(=O)NC2=O)c2ccccc21` (centres undefined), the Potency is 13.2 µM (active) in assay [1] and 5.9 µM (active) in assay [3].
`COc1cc(C)c(C=CC(C)=CC=CC(C)=CC(=O)O)c(C)c1C`: the Potency result in assay [1], in assay [2] and in assay [3] was “inactive” each time.
`CCN(CC)Cc1ccc2cc(COC(=O)Nc3ccc(C(=O)NO)cc3)ccc2c1`: the Potency in assay [5] was 5870 nM (active); in assay [6], 2.96 µM (active); in assay [2], 743 nM (active); in assay [3] it was 1.48 µM (active); in assay [4], 833 nM (active).
On to `O=C(O)CCCCC(CCSCc1ccccc1)SCc1ccccc1` (centres undefined), for which the Potency entry in assay [1] was “inactive”. The results for the Potency in assay [6] and in assay [4] were 23.5 µM (active) and 9350 nM (active), respectively.
Turning to `FC(F)c1nc2ccccc2n1-c1nc(N2CCOCC2)nc(N2CCOCC2)n1`, the Potency was 1.87 µM (active) in assay [1], 74.3 nM (active) in assay [2], 1.18 µM (active) in assay [3] and 59 nM (active) in assay [4].
For `Nc1nc(=O)n([C@H]2C[C@H](O)[C@@H](CO)O2)cc1F`, in assay [5], the Potency is 829 nM (active). For the same molecule, the Potency result in assay [6] and in assay [2] was “inactive” in each case.
Consider `CCOc1cc2ncc(C#N)c(Nc3ccc(OCc4ccccn4)c(Cl)c3)c2cc1NC(=O)C=CCN(C)C`, for which, in assay [1], the Potency result was “inactive”. Further, the Potency in assay [2] was 1180 nM (active); in assay [4], 105 nM (active).
Regarding `O=C(C=Cc1ccc(CN(CCO)CCc2c[nH]c3ccccc23)cc1)NO`, the Potency is 930 nM (active) in assay [5], 0.469 µM (active) in assay [6], 118 nM (active) in assay [2] and 105 nM (active) in assay [4].
